Source: PubChem (National Center for Advancing Translational Sciences (NCATS))
Mito fusion yeast = mitochondrial division inhibition or fusion activation. S. cerevisiae fusion-defective mutant growth rescue, CellTiterGlo 48 h. Potency, µM (doses to about 46.1 µM), inactives show at the highest dose growth rescue (activation), usual class: activators. 320,000 tested, 0.23% active; also: % of control where 0% means no effect; nearly all actives have a fitted effect of over 45% in size
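Luminescent cell viability in 1536-well qHTS format served as the measure of rescued growth in ts fusion-mutant S. cerevisiae cultured on non-fermentable YPEG for 48 hours at 37C.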
TDP43 rescue = TDP-43 toxicity inhibition in yeast; TDP-43 expressing yeast growth rescue, BacTiter-Glo, 24 h; Potency, µM (highest dose often 46.1 µM), for inactives: at the top dose growth rescue (activation), usual class: activators; 410,000 tested, 1.8% active; AID 652104; also: % of control where 0% means no effect; nearly all actives have a fitted effect of over 50% in size
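Yeast cells expressing TDP-43 under galactose induction are exposed to compounds for 24 hr at 30 deg C. BacTiter-Glo luminescence measures growth, so protective compounds score as activators.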
aSyn yeast inh = alpha-synuclein toxicity inhibition in yeast | AID 652106 | Potency, µM (highest dose often 46.1 µM), for the others: at the highest dose growth rescue (activation), hits mostly activators | 370,000 tested, 0.14% active | Yeast expressing alpha-synuclein, growth rescue, BacTiter-Glo, 24 h; also: % of control where 0% means no effect; nearly all actives have a fitted effect of over 65% in size
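Galactose-induced alpha-syn yeast (OD600=0.02, raffinose-pregrown) + pinned cpd, 24 hr, 30 deg C; growth by BacTiter-Glo luminescence. Growth restoration scores as activation.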
FUS yeast rescue = rescues growth of FUS-expressing yeast; AID 1347120; Potency, µM (series often up to 76.6 µM), most hits filed as activators; S. cerevisiae FUS-expressing, growth rescue, OD600, 24 h; 390,000 tested, 0.24% active;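 also: plate controls were DMSO vehicle for no effect and reference control for full effect; nearly all actives have a fitted effect of over 55% in size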
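Quantitative HTS measuring growth restoration of FUS-toxic yeast. Galactose-induced cells (OD 0.005) were exposed 24hr at 30C to compounds at several concentrations, then absorbance at 600 nm was recorded.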
Abeta rescue = A-beta toxicity reversal in yeast; yeast expressing A-beta42, growth rescue, OD600, 48 h; response scale: 0% DMSO, 100% iron-clioquinol control; Potency, µM (titrated, usually from 46.1 µM), most hits filed as activators; 410,000 tested, 0.063% active; AID 1347071; also: nearly all actives have a fitted effect of over 55% in size
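Yeast growth medium received pinned compounds, then yeast cells expressing toxic A-beta were added; plates incubated at 30 C for 48 hr. Growth read as absorbance at 600 nm, normalized to DMSO and equimolar FeCl3 plus clioquinol controls.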
Starred values were filed as active, the others as inactive; i = inactive; ? = inconclusive; / = no result given; [ ] = remark or other dose. In the library only some 2.2% were active in any assay of this set; here they are far more common. Calls follow the shape of the dose curve; as a rule, active = well fitted curve in the direction sought with a large enough effect; inconclusive = small, poorly fitted or top-dose-only effect, or another doubt; inactive = no such curve, though single readings can be large; an effect the other way counts as inactive or inconclusive. Potency is read from the fitted curve at half-maximal effect.

SMILES	Mito fusion yeast	TDP43 rescue	aSyn yeast inh	FUS yeast rescue	Abeta rescue
O=C1C=C(c2ccccc2)C[C@@H](c2ccc3c(c2)OCO3)C1	30%	20µM*	1%	i	i
Cc1ccc(C2=NN(Cc3nnc(-c4ccccc4)o3)C(=O)SC2)cc1	?	18µM*	10%	/	i
C=CCN1[C@@H](Cc2ccccc2)COc2cccc(F)c2S1(=O)=O	/	/	/	i	/
Cc1ccc(C)c2c1cc(C)c1nnc(SCC(=O)c3cccs3)n12	16%	22µM*	16%	i	i
S=C(c1ccc(-c2cc(Cl)ccc2Cl)o1)N1CCOCC1	8%	13µM*	-13%	i	i
Cc1c(Cl)cccc1NC(=S)Nc1ccccn1	-12%	24%	1%	i	i
c1ccc2c(c1)nc(N1CCOCC1)c1nncn12	0%	0%	-5%	i	i
COc1ccccc1-n1cc(-c2ccccc2)c2c(=S)nc[nH]c21	-31%	7%	3%	i	i
CC(C)c1cc(C(=O)Nc2cccc(Cl)c2)no1	2%	-17%	0%	i	i
c1ccc(-c2cc(N3CCOCC3)nc(-c3ccccc3)n2)cc1	8%	-12%	-1%	i	i
Cc1nc(NC(=O)C(C)(C)C)sc1-c1nc(N)sc1-n1cc(-c2ccccc2)nn1	/	7%	2%	i	i
CC(C)c1ccc(C2=CC(c3cccc(Cl)c3)n3ncnc3N2)cc1 (stereo not given)	/	13µM*	/	i	i
CCCC(=O)c1ccc(N2CCN(C(=O)c3ccccc3Br)CC2)c(F)c1	23%	22µM*	0%	i	i
CCn1c(-c2cccc(Br)c2)n[nH]c1=S	1%	20µM*	0%	i	i
Nc1nc2[nH]c(=S)[nH]c2c(=O)[nH]1	/	/	0%	/	/
COc1ccc(NS(=O)(=O)c2ccc(NS(C)(=O)=O)cc2)cc1	0%	0%	-8%	i	i
C[n+]1ccnc2cc(Cl)ccc21	/	/	2%	/	/
O=C(NCc1nc2ccccc2[nH]1)C1=C[C@H](C2CCCCC2)C[C@H](OCc2ccc(CO)cc2)O1	-1%	8%	-19%	20µM*	i
Cn1cnc([N+](=O)[O-])c1S(=O)(=O)c1cccc(Cl)c1	-23%	13µM*	4%	i	i
CSc1ccc(S(=O)(=O)Nc2ccc(F)cc2)cc1	17%	13µM*	16%	i	i
O=C(NCCS(=O)(=O)N1CCN(c2cccc(Cl)c2)CC1)C1CCCC1	11%	10%	16%	i	i
CCN=c1scc(-c2ccco2)n1/N=C/c1ccc(O)cc1	7%	18µM*	2%	?	i
Cc1cc(=O)[nH]c(N/N=C/c2cc(C)n(-c3ccccc3)c2C)n1	3%	-18%	1%	32µM*	i
O=C(CCn1c(=O)c2cccn2c2cccnc21)N1CCN(c2cccc(C(F)(F)F)c2)CC1	/	25µM*	/	i	i
CCCSc1nc2c(c(=O)n1CC)SC(C)C2 (stereo not given)	3%	22µM*	-10%	i	i
SMILES	Mito fusion yeast	TDP43 rescue	aSyn yeast inh	FUS yeast rescue	Abeta rescue
CC1(C(=O)Nc2ccc3c(c2)OCCO3)CN(S(C)(=O)=O)CC(=O)N1Cc1ccco1 (stereo not given)	/	2%	3%	i	i
O/N=C(\c1ccc(Cl)cc1)c1ncc(C(F)(F)F)cc1Cl	8%	13µM*	-16%	i	i
CC(C)(C)c1ccc(OCCNCc2ccccc2)cc1	-26%	0%	-13%	i	i
CC(=O)Nc1ccc(N/C=C/C(=O)c2ccccc2)cc1	-2%	13µM*	12%	i	i
COc1ccccc1OCCOc1ccc(/C=C2/C(=N)N3OC(C)=CC3=NC2=O)cc1OC	2%	0%	1%	i	i
COc1ccc(C(=O)NNC(=S)NC(=O)c2cc(-c3ccccc3)nc3ccccc23)cc1	1%	?	-19%	i	i
C=CCN1C(=O)C(CC(=O)NCC)SC1=Nc1ccccc1CC (stereo not given)	4%	-4%	12%	i	i
CCOc1ccccc1C(=O)Nc1ccc(C(=O)NCC2COc3ccccc3O2)cc1 (stereo not given)	/	/	/	i	/
COc1ccccc1C(C(=O)NCc1ccc(F)cc1)N(C(=O)c1csnn1)C1CC1 (stereo not given)	-9%	4%	0%	i	i
O=S(=O)(c1ccccc1)N1CCN=C1SCc1c(F)cccc1Cl	-10%	11µM*	7%	/	i
Cc1cccn2c(=O)cc(COc3ccc(NC(=O)C(C)C)cc3)nc12	/	17%	/	i	i
CCN(CC)c1ccc(/C=N/NC(=O)Nc2ccccc2)cc1	-5%	25%	14%	i	i
Cc1cc(NS(=O)(=O)c2ccc(NC(=O)Cc3ccccc3)cc2)no1	/	/	/	i	/
COc1cccc(-c2csc(N3CCN(C(=O)Nc4ccc(Cl)cc4)CC3)n2)c1	9%	11µM*	-24%	i	i
COc1ccccc1N1CCN(c2ncnc3c2nc2n3CCCC2)CC1	/	35µM*	/	i	i
Fc1ccc(CSc2nnc(-c3ccccn3)o2)cc1	6%	13µM*	-2%	i	i
CC(OC(=O)Cc1cccc(C(F)(F)F)c1)C(=O)Nc1ccc(Cl)cn1 (stereo not given)	-8%	?	2%	i	5µM*
COC/C=C/C1=CC(=O)C[C@H](c2ccc3c(c2)OCO3)C1	-7%	14µM*	2%	i	i
COc1ccc(CNc2nc(-c3ccco3)nn2C(=O)c2ccccc2C)cc1	/	17%	/	i	i
O=C(Nc1ccccc1N1CCN(C(=O)c2ccc(Cl)cc2)CC1)c1ccc2c(c1)OCO2	13µM*	6.3µM*	/	?	i
Cn1c(NC(=O)c2ccc(F)cc2)nc2ccccc21	-3%	28µM*	-6%	i	i
O=C(CSc1ccc([N+](=O)[O-])cn1)Nc1cc(C(F)(F)F)ccc1N1CCOCC1	9%	20µM*	20%	/	i
CCOC(=O)CC[C@@H]1CC[C@]2(CCCN(C(=O)c3cccnc3)C2)O1	/	/	/	i	/
CC(C)c1ccccc1NC(=O)CSc1nnc(COc2ccccc2Cl)o1	/	20µM*	/	i	i
CN(C)c1ccc(-c2cc(NC=O)c3ncc(-c4ccc(F)c(Cl)c4)n3c2)cc1	/	22µM*	-6%	?	i
CCOc1ccc(OCCCC(=O)O)cc1	1%	13µM*	17%	i	i
C=CCOc1ccc(C=CC(=O)c2c(O)c(OC)c(OC)c(OC)c2OC)cc1	/	22µM*	13%	/	i
